Assay outcomes deposited in PubChem by National Center for Advancing Translational Sciences (NCATS).
Hits are enriched below; roughly 6.2% of the tested compounds scored in any of these assays.
ATXN viability: Viability Counterscreen for Primary qHTS for Inhibitors of ATXN expression. S2 cells (HEK-293 line with an ATXN2-luciferase reporter) viability, CellTiter-Fluor protease fluorescence, 24 h. hit rate 0.49% among 400,000. Potency, µM (highest dose often 56.7 µM), usual class: cytotoxic; note: nearly all actives have a fitted effect of over 40% in size
KB-V1 cytotox: qHTS assay for MDR1-selective chemotherapeutics: Primary screen using the drug-selected MDR subline cells KB-V1; KB-V1 MDR cells viability, CellTiter-Glo, 72 h; Potency, µM (top dose mostly 46.1 µM), usual class: cytotoxic; hit rate 3.4% among 400,000; AID 1347076, 2019; note: nearly all actives have a fitted effect of over 60% in size
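Potencies derive from concentration-effect curves fitted to normalized luminescence (CellTiter-Glo) of KB-V1 cells treated for 72 h at 37 degrees C in phenol-red-free DMEM containing 10% FBS.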
ATXN2 expr inh: Primary qHTS for Inhibitors of ATXN expression. HEK-293 ATXN2-luciferase reporter, luminescence, 24 h. Potency, µM (series often up to 57 µM), hits mostly inhibitors. hit rate 0.72% among 360,000; note: nearly all actives have a fitted effect of over 55% in size
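ATXN2-luciferase reporter cells (luciferase flanked by upstream and downstream ATXN2 gene portions) were treated 24 h at 37 °C with compounds at up to 57 uM. SteadyGlo luminescence gave expression; GF-AFC fluorescence gave viability.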
HT1080 IDH1KD tx: qHTS for induction of synthetic lethality in tumor cells producing 2HG: qHTS for the HT-1080-IDH1KD cell line; HT-1080 IDH1 knockdown viability, ATP luminescence, 48 h; Potency, µM (series often up to 46.1 µM), usual class: cytotoxic; hit rate 2% among 360,000; AID 686971, 2013
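After a 2 h attachment period, IDH1KD HT-1080 cells took pin-transferred compound for 48 h at 37 °C; ATP-based luminescence after 10 min room-temperature reagent incubation reported viability.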
KB-3-1 cytotox: qHTS assay for MDR1-selective chemotherapeutics: Primary screen using the parental adenocarcinoma cell KB-3-1. KB-3-1 viability, CellTiter-Glo ATP luminescence, 72 h. Potency, µM (doses to about 46.1 µM), hits mostly cytotoxic. hit rate 1.4% among 400,000. AID 1347075, 2019; note: nearly all actives have a fitted effect of over 60% in size
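Using CellTiter-Glo luminescence, growth of non-resistant KB-3-1 adenocarcinoma cells is assessed 72 h after pin-tool compound addition at 37 °C. Normalized responses across the concentration series yield fitted curves.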
HT1080NT lethal: qHTS for induction of synthetic lethality in tumor cells producing 2HG: qHTS for the HT-1080-NT fibrosarcoma cell line; HT-1080-NT fibrosarcoma viability, CellTiter-Glo ATP luminescence, 48 h; Potency, µM (series often up to 46.1 µM), hits mostly cytotoxic; hit rate 1.6% among 360,000; AID 686970, 2013;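 note: NT is the 2HG producing partner of a matched IDH1 knockdown line; nearly all actives have a fitted effect of over 55% in size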
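Viability by CellTiter-Glo luminescence after 48 h compound exposure at 37C of HT-1080-NT cells (750/well, RPMI, 5% FBS). % activity scaled between DMSO wells and medium-only wells, then curve-fitted and categorized by curve class.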
A number is an active result; – = inactive; ? = inconclusive; · = no result shown; [ ] = dose if it differs, or a comment. Calls come from the whole dose curve; as a rule, active = well fitted curve in the direction sought with a large enough effect; inconclusive = small, poorly fitted or top-dose-only effect, or another doubt; inactive = no such curve, though single readings can be large; an effect the other way counts as inactive or inconclusive.

SMILES	ATXN viability	KB-V1 cytotox	ATXN2 expr inh	HT1080 IDH1KD tx	KB-3-1 cytotox	HT1080NT lethal
CC(C)(C)c1ccc(C(=O)NCC(c2cccnc2)N2CCc3ccccc3C2)cc1 (stereo not drawn)	·	–	·	·	–	·
O=C(CSc1cn(CCNC(=O)c2c(F)cccc2F)c2ccccc12)Nc1ccc(F)cc1	–	–	–	·	–	·
O=[N+]([O-])c1cc(C(F)(F)F)ccc1NCCc1c[nH]c2ccc(O)cc12	–	–	–	12.6µM	–	12.6µM
Cc1c(O)ccc(/C(Cc2ccc3ccccc3n2)=N\O)c1O	–	?	–	–	16µM	–
CCOC(=O)CN(C(=O)COc1nc(-c2ccccc2)cc(C)c1C#N)c1ccccc1	–	–	–	–	?	–
Cc1nc(NCC2CCCO2)nc2c1C(=O)CC(C)C2 (stereo not drawn)	–	–	–	–	–	–
COC(=O)[C@@H]1CCCN1C(=O)c1c(OC)cc(=O)n2c1CCN(Cc1ccc3c(c1)OCCO3)CC2	–	·	·	·	·	·
Cc1ccc(NC(=O)c2ccc3oc(=O)c(S(=O)(=O)c4ccccc4)cc3c2)cc1C	–	–	–	·	–	·
CCN1CCN(c2ccc(S(=O)(=O)N3CCCCC3)cc2NC(=O)c2ccc([N+](=O)[O-])s2)CC1	?	?	25µM	–	?	–
COc1ccc(-n2nc3cc(C)c(NC(=O)c4ccc(-c5ccc(Br)cc5)o4)cc3n2)cc1	–	–	–	·	–	·
CCc1ccc(NC(=O)CN2C(C(=O)OC)=C(c3ccccc3)c3ccccc3S2(=O)=O)cc1	–	?	–	·	–	·
Cc1ccc(S(=O)(=O)NCCCNC(=O)c2ccccc2)cc1	–	18µM	–	–	–	–
CCOC(=O)Cc1c(C)nc2cc(-c3ccc(C(C)(C)C)cc3)[nH]n2c1=O	–	–	–	1.3µM	–	?
CN(C)/C(Cn1cncn1)=C1/N=C(c2c(F)cccc2F)OC1=O	–	–	·	–	–	–
O=C1CCC(c2ccccc2)c2ccccc21 (stereo not drawn)	–	–	–	–	–	–
COc1cc(CN2CC(=O)N(c3ccc(C)cc3)C2=S)cc(OC)c1OC	–	10µM	–	–	?	–
O=C(N=Nc1c(O)[nH]c2ccccc12)c1cccc(S(=O)(=O)N2CCCCC2)c1	–	–	–	–	–	–
Cc1ccc(C(=O)Nc2cc3ccccc3oc2=O)cc1	–	4.1µM	?	–	3.3µM	–
Cc1cccc(OCCNC(=O)c2ccc(Cl)c(S(=O)(=O)NCc3cccnc3)c2)c1	–	?	–	?	1.46µM	?
O=C(/C=C/c1c[nH]c2ccccc12)c1ccccc1	–	–	–	–	–	–
CN(C)CCCN(C(=O)/C=C/c1cccs1)c1nc2ccc(F)cc2s1	·	18.4µM	?	?	20.6µM	9.2µM
CCCC[C@@H]1Cc2[nH][nH]c(=O)c2[C@H](c2cccc3ccccc23)O1	–	–	–	26µM	–	?
COc1ccc(Nc2oc(COc3ccccc3F)nc2C#N)cc1	35µM	–	?	–	–	–
C#CC[N+](C)(C)CC#Cc1ccccc1	–	–	–	–	?	–
COc1ccc(F)cc1-c1cc(C(=O)Nc2ccc(C)c(NS(C)(=O)=O)c2)[nH]n1	3.55µM	–	25.1µM	?	–	?
SMILES	ATXN viability	KB-V1 cytotox	ATXN2 expr inh	HT1080 IDH1KD tx	KB-3-1 cytotox	HT1080NT lethal
COc1ccc(C(=O)CSc2nnc(CCc3ccccc3)n2-c2ccccc2)cc1	–	9.2µM	?	–	–	–
CCn1c2ccccc2nc2cc3c(cc21)c(Cl)c(=O)c1ccccc13	·	–	·	21µM	?	?
C=Cc1cc2c(cc1O)CCC1C2CCC2(C)C(O)CCC12 (stereo not drawn)	?	?	–	?	18.4µM	?
CCCCOc1ncnc2c1[nH]c1ccccc12	–	–	–	15µM	?	–
COc1cc2c(cc1OC)C(COc1ccc3c(C)cc(=O)oc3c1)N(C(=O)c1ccc(C)c(C)c1)CC2 (stereo not drawn)	–	?	–	·	–	·
Cc1ccc(OCC(=O)N2N=C(C(F)(F)F)CC2(O)C(C)(C)C)cc1C (stereo not drawn)	?	18.4µM	?	–	–	–
Cc1ccccc1C(=O)NCC(=O)N1CCN(C/C=C/c2ccccc2)CC1	–	–	–	–	–	–
COc1ccc2ccccc2c1/C=N/NC(=S)Nc1cc(S(=O)(=O)N2CCOCC2)ccc1N1CCOCC1	–	–	–	–	?	–
CCCCCCC(=O)N(O)C1CC(=O)N(c2ccc(F)cc2)C1=O (stereo not drawn)	?	–	–	?	–	16µM
CSc1nnc(CCNC(=O)c2ccc(-c3cccc(F)c3)cc2)n1-c1ccc(F)cc1	–	·	·	·	·	·
COc1cc(-c2nccc3cc4c(cc23)OCO4)cc(OC)c1OC	?	5.2µM	–	4.6µM	4.1µM	?
COc1ccccc1/C=C/c1onc(C)c1S(=O)(=O)N1CCC(C(=O)NC2CCCCCC2)CC1	–	–	–	–	–	–
CCOc1ccc(N(CC(=O)NCc2ccc(C)cc2)S(=O)(=O)c2c(C)noc2C)cc1	–	–	–	·	–	·
Cc1ccc(N(C(=O)Cc2c[nH]c3ccccc23)C(C(=O)NC2CCCCC2)c2ccco2)cc1 (stereo not drawn)	?	16µM	?	?	?	?
COc1ccc(OC)c(NC(=O)CN2CCC(C(=O)c3ccc(C)cc3)CC2)c1	–	8.2µM	–	?	?	–
O=C(CCS(=O)(=O)c1ccc(Cl)cc1)NCCN1C(=O)S/C(=C\c2ccccc2F)C1=O	–	13µM	–	–	–	–
COc1ccc2c(c1)C(SCC(=O)NCCc1ccc(Cl)cc1)CC(C)(C)O2 (stereo not drawn)	?	–	28µM	–	–	–
Cc1cc2c(cc1S(=O)(=O)CCC(=O)N1CCCCC1C)OCC(=O)N2 (stereo not drawn)	?	–	–	·	–	·
COc1cccc(Nc2nc3c(S(=O)(=O)c4cc(C)ccc4C)nnn3c3ccsc23)c1	·	–	·	·	–	·
COC(=O)Nc1ccc(S(=O)(=O)N2CCCc3cccc(O)c32)cc1	–	?	·	?	?	?
CC(C)(C)N1C(=O)c2ccccc2NC(=O)C1C(=O)Nc1ccc(N2CCOCC2)cc1 (stereo not drawn)	·	–	·	–	–	–
Cc1ccc(C(=O)N2CC=C(c3ccccc3)CC2)o1	–	–	–	–	–	–
Cc1ccn(-c2ccc(-c3ncco3)cc2)c(=O)c1-c1ccc2nc(N)ncc2c1	·	·	–	·	·	·
COc1cc(NC(=O)CCl)ccc(=O)c1	?	?	·	23.1µM	–	20.6µM
Cc1oc2ncn(CC(C)C)c(=O)c2c1C(=O)NCCCN1CCCCC1C (stereo not drawn)	–	–	–	·	–	·
